“And” between values parts separate entries of the source, which are not always exact repeats. Equal values may be shown once. Hit rate of the full screen: of about 5,500 compounds, about 2,000 (36%) were called active. Not shown: some 18% with an inconclusive outcome. Rule as the data show it: active = normalized growth mostly below about 0.91 (no sharp cut-off); inconclusive = no clear call, values can overlap the other calls; inactive = mostly above about 0.92. The list shows a part of the results.
Assay: chemical genetic growth profiling, strain panel (AID 1159580);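 also: tested at 20 µM; growth read once vehicle control cultures reached saturation at 30 °C; 1 = growth at the plate median or of vehicle wells; lower values mean less growth of the strain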
Details: S. cerevisiae deletion strains, growth OD

Measured: normalized growth

COc1ccc(OC)c(C(O)C(C)N)c1 (stereo not given)
inactive: locus YAL013W, strain DEP1, hits give low values 1.02 and 1.01 | locus YAL021C, strain ccr4, hits give low values 1 | locus YAL026C, strain drs2, hits give low values 0.993 | locus YAL030W, strain snc1, hits give low values 0.998 | locus YAL040C, strain CLN3, hits give low values 0.977 | locus YBL061C, strain skt5, hits give low values 0.996 | locus YBR009C, strain hhf1, hits give low values 1.01 | locus YBR021W, strain FUR4, hits give low values 1.01 | locus YBR023C, strain chs3, hits give low values 0.998 | locus YBR171W, strain sec66, hits give low values 0.991 | locus YBR229C, strain ROT2, hits give low values 1.02 | locus YBR231C, strain swc5, hits give low values 0.977 | locus YBR279W, strain paf1, hits give low values 1 | locus YCL011C, strain gbp2, hits give low values 1.01 | locus YCL016C, strain dcc1, hits give low values 1.01 | locus YCL029C, strain bik1, hits give low values 0.99 | locus YCL061C, strain MRC1 (second series), hits give low values 1.02 | locus YCL061C, strain MRC1, hits give low values 0.99 | locus YCL069W, strain vba3, hits give low values 1 | locus YCR088W, strain abp1, hits give low values 0.998 | locus YDL005C, strain med2, hits give low values 0.994 | locus YDL035C, strain GPR1, hits give low values 1.01 | locus YDL040C, strain nat1, hits give low values 0.996 | locus YDL074C, strain BRE1, hits give low values 1.05 | locus YDL101C, strain DUN1, hits give low values 1.03 | locus YDL134C, strain PPH21, hits give low values 1.03 | locus YDL185W, strain tfp1, hits give low values 0.988 | locus YDL192W, strain arf1, hits give low values 0.99 | locus YDR001C, strain nth1, hits give low values 0.99 | locus YDR069C, strain doa4, hits give low values 0.999 | locus YDR101C, strain arx1, hits give low values 0.981 | locus YDR137W, strain rgp1, hits give low values 1.03 | locus YDR150W, strain NUM1, hits give low values 1.02 | locus YDR159W, strain sac3, hits give low values 1.01 | locus YDR162C, strain NBP2, hits give low values 1.05 | locus YDR195W, strain ref2 0.948 | locus YDR297W, strain sur2, hits give low values 0.998 | locus YDR318W, strain mcm21, hits give low values 0.977 | locus YDR334W, strain swr1, hits give low values 0.993 | locus YDR335W, strain msn5, hits give low values 0.997 | locus YDR363W, strain ESC2, hits give low values 1.03 | locus YDR388W, hits give low values 0.977 | locus YDR392W, strain spt3, hits give low values 1.01 | locus YDR502C, strain sam2, hits give low values 1 | locus YEL003W, strain gim4, hits give low values 1 | locus YEL037C, strain rad23, hits give low values 0.991 | locus YEL061C, strain CIN8 (second series), hits give low values 0.983 | locus YEL061C, strain CIN8, hits give low values 1.01 | locus YER002W, strain NOP16, hits give low values 0.993 | locus YER015W, strain faa2, hits give low values 0.99 | locus YER016W, strain bim1, hits give low values 0.998 | locus YER110C, hits give low values 0.981 | locus YER111C, strain swi4, hits give low values 1 | locus YER155C, strain BEM2 (second series), hits give low values 0.988 | locus YER155C, strain BEM2, hits give low values 1.01 | locus YER167W, strain BCK2, hits give low values 1.01 | locus YFR010W, strain ubp6, hits give low values 0.99 | locus YGL078C, strain dbp3, hits give low values 0.997 | locus YGL086W, strain mad1, hits give low values 0.983 | locus YGL167C, strain pmr1, hits give low values 0.998 | locus YGL173C, strain kem1, hits give low values 0.991 | locus YGL227W, strain vid30, hits give low values 0.991 | locus YGL240W, strain doc1, hits give low values 0.981 | locus YGL248W, strain PDE1, hits give low values 1.03 | locus YGL253W, strain hxk2, hits give low values 0.998 | locus YGR078C, strain PAC10, hits give low values 1.04 | locus YGR135W, strain pre9, hits give low values 1.03 | locus YGR229C, strain SMI1, hits give low values 1.03 | locus YGR252W, strain gcn5, hits give low values 0.947 | locus YHR013C, strain ard1, hits give low values 0.99 | locus YHR027C, strain rpn1, hits give low values 1 | locus YHR030C, strain SLT2, hits give low values 1 and 1.03 | locus YHR079C, strain IRE1 (second series), hits give low values 0.988 | locus YHR079C, strain IRE1, hits give low values 1.05 | locus YHR094C, strain hxt1, hits give low values 0.99 | locus YHR129C, strain ARP1, hits give low values 1.01 | locus YHR142W, strain chs7, hits give low values 1.01 | locus YHR200W, strain rpn10, hits give low values 0.993 | locus YIL066C, strain RNR3, hits give low values 1.01 | locus YIL073C, strain SPO22, hits give low values 1 | locus YIL125W, strain kgd1, hits give low values 0.995 | locus YIR030C, strain dcg1, hits give low values 0.988 | locus YJL092W, strain hpr5, hits give low values 0.997 | locus YJL095W, strain BCK1 (second series), hits give low values 0.997 | locus YJL095W, strain BCK1, hits give low values 1.04 and 1.03 | locus YJL115W, strain asf1, hits give low values 0.99 | locus YJL129C, strain trk1, hits give low values 0.997 | locus YJL134W, strain LCB3, hits give low values 1.01 | locus YJL154C, strain vps35, hits give low values 0.998 | locus YJL164C, strain tpk1, hits give low values 1.01 | locus YJL166W, strain qcr8, hits give low values 0.974 | locus YJL168C, strain set2, hits give low values 0.989 | locus YJL187C, strain SWE1 (second series), hits give low values 1.02 | locus YJL187C, strain SWE1, hits give low values 1 | locus YJR043C, strain POL32, hits give low values 0.977

From PubChem BioAssay AID1159580 (chemical genetic matrix, 2015)
